Experimental data published in PubChem BioAssay (NCI).
About 79,000 compounds went through this panel and 15% of them were active in at least one assay; those are over-represented in the sample as a whole. Calls of active or inactive are those of the source. No stated cut-off is given here; in the data, active means growth inhibition above about 70%; inactive means the rest.

Legend:
[1] = NCI Yeast Anticancer Drug Screen. Data for the rad52 strain (AID 147);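 further: 0% = growth of vehicle-treated control cultures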; conditions: S. cerevisiae rad52 mutant growth inhibition, active compounds read high
In short: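 Screen used a yeast mutant impaired in DNA repair. After compound exposure, growth was measured. Values reflect inhibition compared with vehicle-treated cells.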

[2] = NCI Yeast Anticancer Drug Screen. Data for the wt1 strain (AID 149);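 further: 0% = growth of vehicle-treated wt1 cultures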; conditions: S. cerevisiae wt1 strain (SPY 50644) growth inhibition, active compounds read high
In short: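 Readout: yeast growth inhibition, normalised to vehicle controls, in the wt1 strain exposed to test compounds.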

[3] = NCI Yeast Anticancer Drug Screen. Data for the rad50 strain (AID 155);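 further: 0% = growth of vehicle-only cultures of the same strain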; conditions: S. cerevisiae rad50 strain growth inhibition, active compounds read high
In short: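 Compounds were tested on a yeast strain with an engineered DNA damage repair alteration; the reported value is growth inhibition normalised to vehicle treatment.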

[4] = NCI Yeast Anticancer Drug Screen. Data for the mec2-1 strain (AID 157); conditions: S. cerevisiae mec2-1 strain, active compounds read high
In short: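 Readout is yeast growth inhibition, normalised to vehicle-treated controls, in the mec2-1 strain exposed to compound.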

[5] = NCI Yeast Anticancer Drug Screen. Data for the rad14 strain (AID 159);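 further: 0% = growth of vehicle-treated control cultures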; conditions: S. cerevisiae rad14 strain growth inhibition, active compounds read high
In short: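 Compound-treated yeast with a defined DNA-repair lesion; growth inhibition normalised to vehicle-treated cultures.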

[6] = NCI Yeast Anticancer Drug Screen. Data for the sgs1 mgt1 strain (AID 161);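 further: 0% = growth of cultures given vehicle only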; conditions: S. cerevisiae sgs1 mgt1 strain, active compounds read high
In short: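 Growth of a repair-deficient yeast mutant was monitored after compound treatment and expressed as inhibition relative to vehicle-treated cultures.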

[7] = NCI Yeast Anticancer Drug Screen. Data for the CLN2oe strain (AID 163);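 further: 0% = growth of vehicle-only control cultures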; conditions: S. cerevisiae CLN2oe strain, active compounds read high
In short: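 Values reflect how much compound exposure reduced yeast growth, referenced to vehicle-exposed cells. Assay organism is a strain with a defined genetic change affecting cell-cycle control.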

[8] = NCI Yeast Anticancer Drug Screen. Data for the cln2 rad14 strain (AID 165);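 further: 0% = growth equal to vehicle treated cultures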; conditions: S. cerevisiae cln2 rad14 strain, active compounds read high
In short: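 Relative to vehicle controls, growth inhibition of compound-treated cln2 rad14 yeast was recorded.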

[9] = NCI Yeast Anticancer Drug Screen. Data for the bub3 strain (AID 167); conditions: S. cerevisiae bub3 mutant strain, active compounds read high
In short: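 Growth of a checkpoint-deficient yeast mutant is measured after compound exposure. Values represent inhibition relative to vehicle.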

[10] = NCI Yeast Anticancer Drug Screen. Data for the wt2 strain (AID 169);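 further: 0% = growth of vehicle-treated yeast cultures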; conditions: S. cerevisiae wt2 strain growth inhibition, active compounds read high
In short: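 Values express reduction in yeast growth under compound treatment, referenced to vehicle-treated cells.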

[11] = NCI Yeast Anticancer Drug Screen. Data for the mlh1 strain (AID 171);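 further: 0% = growth of vehicle-treated control cultures of the same strain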; conditions: S. cerevisiae mlh1 strain growth inhibition, active compounds read high
In short: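 Steps: expose the defined-mutant yeast strain to compound; expose a parallel culture to vehicle; measure growth; express compound effect as inhibition relative to the vehicle culture.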

[12] = NCI Yeast Anticancer Drug Screen. Data for the sgs1 strain (AID 173);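 further: 0% = growth of vehicle-only control cultures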; conditions: S. cerevisiae sgs1 mutant, active compounds read high
In short: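 Treat defined-mutant yeast with compound; measure growth; calculate inhibition relative to vehicle-treated cells.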

[13] = NCI Yeast Anticancer Drug Screen. Data for the mlh1 rad18 strain (AID 175); conditions: S. cerevisiae mlh1 rad18 strain growth inhibition, active compounds read high
In short: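 Test agents were incubated with a yeast strain of defined genotype (DNA damage repair defect). Inhibition of growth was derived by comparison with vehicle-exposed cultures.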

[14] = NCI Yeast Anticancer Drug Screen. Data for the rad18 strain (AID 177); conditions: S. cerevisiae rad18 mutant growth inhibition, active compounds read high
In short: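 A genetically defined yeast mutant impaired in DNA damage repair was treated with test compounds, then its growth was measured against cultures receiving vehicle alone.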

[15] = at 5.0 µM (retest, dose inferred, filed as 0.5)
[16] = at 50.0 µM (retest, dose inferred, filed as 5.0)

Measured: growth inhibition

COC(COC(=O)N1CCN(C=O)CC1)C1=C(N2CC2)C(=O)C(C)=C(N2CC2)C1=O (stereo not drawn)
inactive: [1]; at 1.2 µM 4% | [1]; at 3.7 µM 18% | [1]; at 11.0 µM 30% | [1]; at 33.0 µM 66% | [2]; at 1.2 µM 10% | [2]; at 3.7 µM 12% | [2]; at 11.0 µM 22% | [2]; at 33.0 µM 39% | [2]; at 100.0 µM 47% | [3]; at 1.2 µM 17% | [3]; at 3.7 µM 35% | [3]; [15] 64% | [3]; at 11.0 µM 43% | [3]; at 33.0 µM 53% | [3]; [16] 22% | [3]; at 50.0 µM 35.3% | [4]; at 1.2 µM -6% | [4]; at 3.7 µM 1% | [4]; [15] 19% | [4]; at 11.0 µM 6% | [4]; at 33.0 µM 36% | [4]; [16] 35% | [4]; at 50.0 µM 32.9% | [4]; at 100.0 µM 67% | [5]; at 1.2 µM 4% | [5]; at 3.7 µM 1% | [5]; at 11.0 µM 6% | [5]; at 33.0 µM 39% | [6]; [15] -8% | [6]; [16] 26% | [6]; at 50.0 µM 40.4% | [7]; at 1.2 µM 12% | [7]; at 3.7 µM 23% | [7]; at 11.0 µM 25% | [7]; at 33.0 µM 29% | [7]; at 100.0 µM 53% | [8]; [15] -11% | [8]; [16] 27% | [8]; at 50.0 µM 34.5% | [9]; at 1.2 µM -18% | [9]; at 3.7 µM -3% | [9]; [15] -2% | [9]; at 11.0 µM -4% | [9]; at 33.0 µM 10% | [9]; [16] 1% | [9]; at 50.0 µM -10.2% | [9]; at 100.0 µM 18% | [10]; at 1.2 µM -27% | [10]; at 3.7 µM -33% | [10]; at 11.0 µM -25% | [10]; at 33.0 µM -17% | [10]; at 100.0 µM -2% | [11]; at 1.2 µM -7% | [11]; at 3.7 µM -32% | [11]; at 11.0 µM -9% | [11]; at 33.0 µM 17% | [11]; at 100.0 µM 38% | [12]; at 1.2 µM 20% | [12]; at 3.7 µM 14% | [12]; at 11.0 µM 24% | [12]; at 33.0 µM 40% | [12]; at 100.0 µM 64% | [13]; [15] 23% | [14]; at 1.2 µM 26% | [14]; at 3.7 µM 59%
active: [1]; at 100.0 µM 79% | [3]; at 100.0 µM 79% | [5]; at 100.0 µM 74% | [13]; [16] 74% | [13]; at 50.0 µM 79.4% | [14]; at 11.0 µM 79% | [14]; at 33.0 µM 89% | [14]; at 100.0 µM 93%
